p53null 32C tox – kills p53 null cells at the permissive temperature; Potency, µM (titrated, usually from 46.1 µM), usual class: cytotoxic; 55,000 compounds, 0.62% hits; H1299-neo p53 null cells, ATP luminescence, 24 h, 32C; note: nearly all actives have a fitted effect of over 55% in size
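Luminescent ATP readout gave cell viability of p53-null H1299-neo cells after a 24 h compound exposure at the permissive 32C. Titrations ran up to 46 uM, and AC50s were fitted with the standard Hill equation.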
p53null 39C tox – p53 null cell cytotoxicity, nonpermissive temperature. 55,000 compounds, 0.97% hits. H1299 p53-null (neo) cells, 39C, ATPlite viability, 24 h. Potency, µM (series often up to 46.1 µM), actives largely listed as cytotoxic; note: nearly all actives have a fitted effect of over 50% in size
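Luminescent ATP signal reported cell survival after H1299 lines (neo, p53 null; or p53 A138V) received up to 46 uM compound and 24 hr incubation at 39C.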
SKOV3 invasion – blocks SKOV3ip1 adhesion and invasion in omental model; SKOV3ip1-GFP adhesion/invasion on 3D omental model, fluorescence; Potency, µM (series often up to 45.8 µM), actives largely listed as inhibitors; 46,000 compounds, 0.1% hits; AID 1963576; note: nearly all actives have a fitted effect of over 65% in size
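Primary human omental fibroblast/mesothelial 3D culture pre-formed 48 h. SKOV3ip1-GFP cells added with compounds (0.36-46 umol/L), incubated 2 h RT/16 h 37 C, fixed; GFP cells quantified at 488/509 nm.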
NTMT1 inh – inhibitors of human N-terminal methyltransferase NTMT1; Potency, µM (top dose mostly 114 µM), most hits filed as inhibitors; Q9BV86; NTMT1 MTase-Glo SAH luminescence, purified enzyme; 59,000 compounds, 2.5% hits; note: nearly all actives have a fitted effect of over 65% in size
Target sequence (Q9BV86 whole entry, looked up): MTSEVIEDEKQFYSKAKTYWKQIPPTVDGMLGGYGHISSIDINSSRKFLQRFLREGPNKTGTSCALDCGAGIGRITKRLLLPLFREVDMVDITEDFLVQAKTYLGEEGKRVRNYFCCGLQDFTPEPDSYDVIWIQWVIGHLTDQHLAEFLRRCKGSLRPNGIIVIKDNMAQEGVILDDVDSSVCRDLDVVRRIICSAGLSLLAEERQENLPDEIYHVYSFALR
DYRK1A inh-1 – human DYRK1A kinase inhibition by ATP depletion readout; shares compounds with NTMT1 inh; recombinant DYRK1A, Kinase-Glo ATP depletion luminescence; 100 compounds, 80% hits; Potency, µM (highest dose often 76.9 µM), usual class: inhibitors
CLK4 RBC – inhibitors of human CLK4 kinase, SAR round 2; shares compounds with NTMT1 inh; Reaction Biology kinase assay, 10 uM ATP; Potency, µM, hits mostly inhibitors; 65 compounds, 100% hits; AID 504421; calls by dose curve
DYRK1A inh-2 – blocks human DYRK1A kinase in radiometric assay; shares compounds with NTMT1 inh; Reaction Biology kinase assay, 10 uM ATP; Potency, µM, actives largely listed as inhibitors; 65 compounds, 90% hits;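 active = compounds that showed inhibition of Dyrk1a and received a fitted potency; inactive = compounds that showed no inhibition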
CLK2 RBC – CLK2 kinase inhibition. shares compounds with NTMT1 inh. Reaction Biology kinase assay, 10 uM ATP. Potency, µM, actives largely listed as inhibitors. 65 compounds, 90% hits. AID 504427;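 active = compound that inhibits Clk2 kinase in the dose series, with an IC50 potency reported; inactive = no inhibition seen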
CLK3 inh – inhibitors of human CLK3 kinase; shares compounds with NTMT1 inh; recombinant CLK3 kinase assay, 10 uM ATP; Potency, µM, hits mostly inhibitors; 65 compounds, 40% hits;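 active = compounds that inhibited Clk3 enough in the ten-dose series to give a half-maximal potency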
DYRK1B RBC – DYRK1B kinase inhibition; shares compounds with NTMT1 inh; Recombinant Dyrk1b kinase assay, 10 uM ATP; Potency, µM, hits mostly inhibitors; 65 compounds, 80% hits;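 active = compounds whose dose response shows an inhibitor phenotype against the kinase Dyrk1b; inactive = compounds showing no inhibitor phenotype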
CLK1 RBC – CLK1 kinase inhibition. shares compounds with NTMT1 inh. recombinant Clk1 kinase assay, 10 uM ATP. Potency, µM, most hits filed as inhibitors. 65 compounds, 90% hits. AID 504430;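 active = compounds that block the splicing kinase Clk1 enough to give a fitted half-inhibition concentration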
NNMT inh – counter-screen for NTMT1 inhibitors: human NNMT inhibition. AID 1645878. shares compounds with NTMT1 inh. NNMT MTase-Glo luminescence, SAH detection. Potency, µM (series often up to 57.1 µM), most hits filed as inhibitors. 120 compounds, 10% hits
A number is an active result; - = inactive; ? = inconclusive; . = not tested or not shown; ! = not confirmed by another sample. This is one part of a sample in which hits are shown more often than they occur. Unless noted, calls come from the whole dose curve; as a rule, active = well fitted curve in the direction sought with a large enough effect; inconclusive = small, poorly fitted or top-dose-only effect, or another doubt; inactive = no such curve, though single readings can be large; an effect the other way counts as inactive or inconclusive.

SMILES	p53null 32C tox	p53null 39C tox	SKOV3 invasion	NTMT1 inh	NNMT inh	others
O=C(O)c1cc(N(Cc2ccc(C3CCCCC3)cc2)C(=O)c2ccc(Oc3ccccc3)cc2)ccc1O	.	.	.	31.6µM	-
CCN(Cc1sccc1C)c1ncnc2ccc(-c3ccc4c(c3)OCO4)cc12	.	.	.	?	.	DYRK1A inh-1=1.16µM
CCCC1(CCC)CCC2(CCN(CCCN(CC)CC)C2)CC1	.	.	.	22.4µM	-
c1c[nH]c(CNc2ncnc3ccc(-c4ccoc4)cc23)n1	.	.	.	-	.	DYRK1A inh-1=9.2µM
OCCCNc1cc(-c2ccnc(Nc3cccc(Cl)c3)n2)ccn1	.	.	?	4.47µM	25.1µM
Cc1occc1-c1ccc2ncnc(NCc3ncc[nH]3)c2c1	.	.	.	-	.	DYRK1A inh-1=2.3µM
Cc1nc2cccc(N)c2c(=O)n1C1CCC(=O)NC1=O (stereo not drawn)	.	.	.	-	.
Cc1cc(Nc2ccc(F)cc2)nc(-n2nc(C)cc2C)n1	-	-	-	-	.
Cc1nn(-c2ccccc2)c2sc(C(=O)Nc3ccccc3Br)cc12	-	-	-	-	.
CCn1cnc(CCN(C)c2ncnc3ccc(-c4ccc5c(c4)OCO5)cc23)c1	.	.	.	.	.	DYRK1A inh-1=8.2µM
N#Cc1nc(NCCCO)nc(Nc2ccccc2)n1	.	.	.	-	.
c1cncc(CNc2ncnc3ccc(-c4ccoc4)cc23)c1	.	.	.	-	.
CCOC(=O)c1ccc(-c2ccc3ncnc(NCc4cccs4)c3c2)o1	.	.	.	.	.	DYRK1A inh-1=1.46µM;CLK4 RBC=0.088;DYRK1A inh-2=1.44µM;CLK2 RBC=8.51µM;CLK3 inh=-;DYRK1B RBC=4.27µM;CLK1 RBC=0.798µM
O=S(=O)(Nc1cccc(-c2ccc(N3CCCCC3)nn2)c1)c1ccc(F)cc1F	?	?	-	-	.
FC(F)(F)c1ccc(CSc2nc3ncc(Br)cc3[nH]2)cc1	.	.	.	-	.
COc1ccc(S(=O)(=O)N(C(C)=O)c2ccccc2/C=C/c2cc[n+]([O-])cc2)cc1	.	.	.	-	.
CC(C)(C)OC(=O)N1CCN(c2ccc(NCc3coc(-c4ccc(C#N)cc4)c3)cc2)CC1	.	.	.	-	.

Screening data deposited in PubChem by National Center for Advancing Translational Sciences (NCATS).
